Assay outcomes as filed in PubChem BioAssay.
Most compounds without a hit are left out; they make up all but 12% or so of the library.
G9a block = inhibitors of human histone lysine methyltransferase G9a; hit rate 8.8% among 350,000; Q96KQ7; AID 504332; Potency, µM (doses to about 102 µM), inactives show top-dose activity, negative = inhibition, hits mostly inhibitors; G9a H3K9 monomethylation, AlphaScreen, 2 h; also: % is scaled to controls: 0 for no effect and ±100 for the full control effect; nearly all actives have a fitted effect of over 75% in size
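Quantitative HTS format: methyltransferase activity on a biotin-tagged H3K9 peptide is measured by AlphaScreen, using a rabbit anti-monomethyl-H3K9 antibody with streptavidin donor and anti-IgG acceptor beads. Final levels are 20 nM enzyme, 500 nM peptide, 20 uM SAM; 2 h RT.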
JMJD2A Tudor inh = inhibitors of human JMJD2A Tudor domain; AlphaScreen JMJD2A-Tudor / H3K4me3 peptide binding; Potency, µM (doses to about 114 µM), inactives show at the highest dose activity change, negative = inhibition, actives largely listed as inhibitors; hit rate 4.4% among 390,000; O75164; also: % is scaled to controls: 0 for no effect and ±100 for the full control effect; nearly all actives have a fitted effect of over 50% in size
HP1b binding inh = HP1-beta chromodomain-methylated histone interaction inhibition; AlphaScreen HP1-beta / biotin-H3K9me3 peptide binding; Potency, µM (series often up to 114 µM), for inactives: at the highest dose activity change, negative = inhibition, most hits filed as inhibitors; hit rate 0.56% among 390,000; also: nearly all actives have a fitted effect of over 70% in size
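HP1-beta protein (50 nM final) preincubated 30 min at room temperature with biotinylated H3(1-18)K9me3 peptide (50 nM) in PBS pH 7.4, 0.01% Tween-20, then compound added for 30 min. AlphaScreen streptavidin donor/nickel chelate acceptor beads (10 ug/mL final), 30 min dark, luminescence read.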
BAZ2B block = inhibitors of human BAZ2B bromodomain; AlphaScreen BAZ2B-H3K14Ac peptide displacement; Potency, µM (series often up to 114 µM), inactives show at the highest dose activity change, negative = inhibition, usual class: inhibitors; hit rate 4.4% among 360,000; AID 504333; also: % is scaled to controls: 0 for no effect and ±100 for the full control effect; nearly all actives have a fitted effect of over 60% in size
Target sequence (Q9UIF8 whole entry, looked up): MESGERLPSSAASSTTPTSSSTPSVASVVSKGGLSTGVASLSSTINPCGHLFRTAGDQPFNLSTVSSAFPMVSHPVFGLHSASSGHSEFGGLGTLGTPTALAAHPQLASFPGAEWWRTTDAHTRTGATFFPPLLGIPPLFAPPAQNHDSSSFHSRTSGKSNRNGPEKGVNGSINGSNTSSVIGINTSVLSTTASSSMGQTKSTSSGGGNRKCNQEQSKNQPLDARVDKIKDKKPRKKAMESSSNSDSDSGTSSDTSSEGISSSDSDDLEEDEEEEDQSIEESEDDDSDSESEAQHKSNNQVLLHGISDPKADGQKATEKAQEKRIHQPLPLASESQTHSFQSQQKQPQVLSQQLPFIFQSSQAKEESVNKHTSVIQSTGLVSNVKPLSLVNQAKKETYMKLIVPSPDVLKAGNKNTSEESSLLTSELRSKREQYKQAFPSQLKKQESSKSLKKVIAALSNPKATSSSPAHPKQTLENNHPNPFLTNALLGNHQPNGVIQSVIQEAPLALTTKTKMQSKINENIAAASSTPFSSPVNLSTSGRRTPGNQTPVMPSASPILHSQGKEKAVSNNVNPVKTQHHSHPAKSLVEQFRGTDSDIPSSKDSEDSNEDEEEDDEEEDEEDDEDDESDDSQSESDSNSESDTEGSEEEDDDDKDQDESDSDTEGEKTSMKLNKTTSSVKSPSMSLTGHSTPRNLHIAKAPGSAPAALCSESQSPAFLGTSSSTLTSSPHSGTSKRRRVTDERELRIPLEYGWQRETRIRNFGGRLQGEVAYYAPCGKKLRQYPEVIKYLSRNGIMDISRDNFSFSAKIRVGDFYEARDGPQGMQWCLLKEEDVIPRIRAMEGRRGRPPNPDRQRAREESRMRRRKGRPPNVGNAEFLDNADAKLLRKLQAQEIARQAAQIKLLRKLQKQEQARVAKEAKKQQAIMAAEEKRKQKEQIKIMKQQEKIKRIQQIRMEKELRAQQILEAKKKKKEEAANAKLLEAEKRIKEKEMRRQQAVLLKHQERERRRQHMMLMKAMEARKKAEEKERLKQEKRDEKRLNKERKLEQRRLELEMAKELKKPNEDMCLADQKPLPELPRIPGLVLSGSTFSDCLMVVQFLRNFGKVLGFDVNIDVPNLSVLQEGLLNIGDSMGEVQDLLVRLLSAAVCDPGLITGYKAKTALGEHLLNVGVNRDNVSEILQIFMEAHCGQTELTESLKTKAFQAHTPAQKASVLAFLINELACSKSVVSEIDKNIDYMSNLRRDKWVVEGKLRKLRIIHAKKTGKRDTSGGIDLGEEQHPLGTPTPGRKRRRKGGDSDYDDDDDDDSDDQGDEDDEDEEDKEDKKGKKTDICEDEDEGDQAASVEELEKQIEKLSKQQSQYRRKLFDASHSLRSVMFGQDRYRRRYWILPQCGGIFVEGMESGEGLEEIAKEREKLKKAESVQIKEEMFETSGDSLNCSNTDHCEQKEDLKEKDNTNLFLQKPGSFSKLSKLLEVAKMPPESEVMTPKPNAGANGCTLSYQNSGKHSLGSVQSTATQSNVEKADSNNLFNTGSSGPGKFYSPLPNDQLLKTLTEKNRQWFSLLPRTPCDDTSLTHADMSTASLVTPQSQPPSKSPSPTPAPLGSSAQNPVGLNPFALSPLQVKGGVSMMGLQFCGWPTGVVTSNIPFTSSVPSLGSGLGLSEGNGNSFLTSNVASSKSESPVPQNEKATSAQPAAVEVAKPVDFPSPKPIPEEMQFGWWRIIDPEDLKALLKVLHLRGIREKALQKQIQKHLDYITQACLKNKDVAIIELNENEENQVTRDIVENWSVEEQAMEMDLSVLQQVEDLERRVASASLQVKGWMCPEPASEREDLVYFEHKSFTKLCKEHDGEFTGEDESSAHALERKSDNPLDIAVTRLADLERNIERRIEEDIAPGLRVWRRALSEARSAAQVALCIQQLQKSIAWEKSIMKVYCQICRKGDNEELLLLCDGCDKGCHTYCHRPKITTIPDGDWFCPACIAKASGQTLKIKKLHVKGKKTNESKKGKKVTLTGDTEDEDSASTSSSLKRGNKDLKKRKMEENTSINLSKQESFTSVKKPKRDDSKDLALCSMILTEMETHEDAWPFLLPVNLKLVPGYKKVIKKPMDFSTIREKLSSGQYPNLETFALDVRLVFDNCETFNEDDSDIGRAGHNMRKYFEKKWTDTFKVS
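AlphaScreen luminescence quantifies BAZ2B engagement of H3K14Ac peptide; the protein and biotinylated peptide are both at 50 nM final, buffer PBS pH 7.4 with 0.01% Tween-20, all steps at room temperature.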
Sfp inh = inhibitors of Bacillus subtilis Sfp phosphopantetheinyl transferase | Q9F4F7 | Biochemical Sfp PPTase activity, qHTS | Potency, µM, inactives show largest response in the series, negative = inhibition, most hits filed as inhibitors | hit rate 3.5% among 310,000;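 also: the enzyme is Sfp with the accession as filed and its product quenches rhodamine fluorescence; 0% = enzyme reaction without inhibitor and -100% = no enzyme wells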
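Sfp 15 nM + cpd, 15 min RT; start w/ rhodamine-CoA 5 uM, BHQ-2-YbbR 12.5 uM (final); 50 mM Hepes pH 7.6, 10 mM MgCl2, 0.01% NP-40, 0.01% BSA; read 525/598 nm at 0 and 30 min.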
Active calls of the source: *; ? = inconclusive; / = not tested or not shown; ! = repeats disagree; [ ] = remark or other dose. Calls follow the shape of the dose curve; as a rule, active = well fitted curve in the direction sought with a large enough effect; inconclusive = small, poorly fitted or top-dose-only effect, or another doubt; inactive = no such curve, though single readings can be large; an effect the other way counts as inactive or inconclusive. Potency is read from the fitted curve at half-maximal effect.

SMILES	G9a block	JMJD2A Tudor inh	HP1b binding inh	BAZ2B block	Sfp inh
CC1=NNC(=O)C1Br (stereo not drawn)	/	89µM*	14µM*	/	/
O=C(/C=C/c1ccc(Cl)cc1)N[C@@]12CCC(=O)[C@@H]3Oc4c(O)ccc5c4[C@@]31CCN(CC1CC1)C2C5	16%[59 µM]	/	/	/	16%
CCOC(=O)c1c(C)[nH]c(C)c1S(=O)(=O)N1CCC(C(=O)N2CCN(c3ccc(Cl)cc3)CC2)CC1	6%[59 µM]	?	-7%	?	/
C[C@H](N)Cc1cccc(C(F)(F)F)c1	30µM*	/	/	/	/
O=C(C/C=N\OCc1c(Cl)cccc1Cl)Oc1ccc(Cl)cc1Cl	?	8%	37%	-5%	7%
Cc1cccc(N2C(=O)NC(=O)/C(=C/c3ccc(-c4ccc(C(=O)O)c(Cl)c4)o3)C2=O)c1	10µM*	/	/	-14%	45µM*
CCOc1cc(/C=C(\C#N)C(=O)NCC2CCCO2)ccc1OCC(N)=O (stereo not drawn)	50µM*	-24%	-16%	-11%	1%
COc1cc(C(=O)N2C[C@H]3C[C@@H](C2)c2cccc(=O)n2C3)cc(OC)c1OC	1%[12.7 µM]	-15%	15%	-8%	21%
C[C@H](NC(=O)[C@@H](N)Cc1ccc(O)cc1)C(=O)N[C@@H](Cc1ccccc1)C(=O)NCC(=O)N[C@@H](Cc1ccc(O)cc1)C(=O)N1CCC[C@H]1C(=O)N[C@@H](CO)C(N)=O	28%[59 µM]	/	/	/	21%
C[N+](C)(C)CCOC(=O)CBr	25µM*!	-18%	15%	11%	-25%
CNS(=O)(=O)c1ccc(N=Cc2c(O)n(-c3ccc(C)cc3)c(=O)[nH]c2=O)cc1	/	-17%	38%	-14%	20%
S=c1[nH]nc(-c2ccc3ccccc3n2)n1-c1ccc2c(c1)OCCO2	/	45µM*	8%	?	-2%
CCOc1cccc(CNCCc2c(C)[nH]c3ccc(OC(F)(F)F)cc23)c1O	10µM*	40µM*	?	35µM*	?
Cc1nnc(N2CCC(C(=O)NCc3ccc(N(C)C)cc3)CC2)c2nn(-c3ccccc3)c(C)c12	-44%[59 µM]	?	-9%	?	/
C=CCN1CC[C@]23c4c5ccc(O)c4O[C@H]2C(=O)CC[C@@]3(O)[C@H]1C5	40µM*!	-26%	20%	35%	10%
C=C1[C@@H](C)[C@H]2[C@H](Cc3ccccc3)NC(=O)[C@]23[C@H](OC(C)=O)/C=C/[C@](C)(O)C(=O)[C@@H](C)C/C=C/[C@H]3[C@@H]1O	5%[59 µM]	/	/	/	11%
C[C@]12CC[C@@H](O)CC1CCC1C2CC[C@]2(C)C(=O)CC[C@@H]12 (stereo partly drawn)	31%[12.7 µM]	/	/	/	/
CN(C)c1ccc(/C=C/C=C/c2sc3ccccc3[n+]2C)cc1	?	?	?	?	-9%
c1ccc([C@H]2CNCc3ccccc32)cc1	/	/	/	/	-7%
CCOC(=O)c1c(/N=C/c2c(O)n(-c3cccc(C)c3)c(=O)[nH]c2=O)sc2c1CCCC2	?	-27%	-4%	-31%	?
COc1cc(CN2C(=O)NC(=O)C3(Cc4cc(C)ccc4N(C)C3)C2=O)cc(OC)c1 (stereo not drawn)	?	-32%	23%	-35%	?
COC(=O)[C@H]1[C@@H](c2ccccc2)[C@@]2(c3ccccc3)Oc3ccccc3[C@@]1(O)[C@@H]2O	/	/	/	/	6%
Cc1ccc(N2C(=O)NC(=O)/C(=C\c3ccc([N+](=O)[O-])o3)C2=O)cc1	6.3µM*	/	/	20µM*	?
COc1ccc(C(=O)NCCn2cc(SC(C)c3ccccc3)c3ccccc32)cc1OC (stereo not drawn)	-39%[59 µM]	-28%	12%	?	/
CCOC(=O)[C@]12Cc3cc(OC)ccc3[C@H]1N(Cc1ccccc1)C(=O)c1ccccc12	/	-12%	38%	/	/
SMILES	G9a block	JMJD2A Tudor inh	HP1b binding inh	BAZ2B block	Sfp inh
CC(C)C1C(=O)N2CCCC2[C@]2(O)O[C@@](NC(=O)[C@@H]3C=C4c5cccc6[nH]cc(c56)C[C@H]4N(C)C3)(C(C)C)C(=O)N12 (stereo partly drawn)	/	/	/	/	-16%
C[C@@H]1CC[C@H]2[C@@H](C)C(=O)O[C@@H]3OC4(C)CC[C@@H]1[C@]32OO4	3%[59 µM]	/	/	/	-10%
Cc1occc1C(=O)Nc1ccccc1	/	/	/	/	5%
COc1ccc(C2NCc3ccccc3-n3cccc32)cc1 (stereo not drawn)	71µM*	?	-15%	?	-6%
C=CCN1CCC23c4c5ccc(O)c4OC2/C(=N/N=C2\CCC4(O)C6Cc7ccc(O)c8c7C4(CCN6CC=C)C2O8)CCC3(O)C1C5 (stereo not drawn)	25µM*	/	/	/	-9%
Cc1cc(N=Nc2ccccc2C)ccc1N	/	40µM*	35µM*	/	/
COC(=O)[C@@H]1C[C@H](OC(C)=O)C(=O)[C@H]2[C@@]1(C)CC[C@H]1C(=O)O[C@H](c3ccoc3)C[C@]21C	?	/	/	/	-2%
C[C@@H](N)Cn1ccc2cc(F)c(Cl)cc21	/	/	/	/	17%
O=C(O)COc1ccc(Cl)cc1Cl	/	-5%[11.4 µM]	8%	/	21%
CCC(C)n1c(O)c(C(c2ccccn2)c2c(O)n(C(C)CC)c(=S)[nH]c2=O)c(=O)[nH]c1=S (stereo not drawn)	11µM*	?	29%	35µM*	50µM*
CN(C)C(Cc1ccc(Cl)cc1)C(=O)c1ccccc1 (stereo not drawn)	45µM*	-15%	12%	-6%	4%
COc1cc(/C=C/[N+](=O)[O-])ccc1O	6.3µM*	?	?	45µM*	?
C=CC[C@]1(O)CCC2C3CCC4=CCCCC4C3CCC21C (stereo partly drawn)	36%[59 µM]	/	/	/	-9%
CN1C(=O)N(C)C(=O)C2(Cc3c(nc4ccccn4c3=O)N3CCC(Cc4ccccc4)CC32)C1=O (stereo not drawn)	-21%	/	/	8%	-1%
NC(N)=NCCC[C@H](N)C(=O)O	54%[12.7 µM]	/	/	/	?
CC/C(=C(\c1ccc(O)cc1)c1ccc(OCCN(C)C)cc1)c1ccccc1	?	56µM*	-21%	45µM*	40µM*
CN1C(=O)C(=Cc2ccccc2OCc2ccc(C(=O)O)cc2)C(=O)N(C)C1=O	?	-11%	36%	2%	-28%
O[C@H]1CCCC[C@H]1N1CCC(c2ccccc2)CC1	14%[21.5 µM]	/	/	/	16%
CCOC(=O)CCN(SN(C)C(=O)Oc1cccc2c1OC(C)(C)C2)C(C)C	/	/	/	/	-13%
O=C(CN1CCOCC1)c1cccc2ccccc12	3.2µM*	7.9µM*	-26%	50µM*	40µM*
On1ccccc1=S	1.1µM*	3.5µM*	?	-5%	/
CN1CCN(C(=O)Cc2nc3ccccc3[nH]2)CC1	-35%	-6%	22%	10%	1%
CCCOc1ccc(C(=O)CCC(=O)NNC(=O)c2ccncc2)cc1	56%	-6%	29%	5%	12%
COc1ccccc1C=C1C(=O)NC(=S)NC1=O	/	20µM*	?	/	/
NC(N)=Nc1ccc2[nH]c3c(c2c1)C[C@@]1(O)[C@H]2Cc4ccc(O)c5c4[C@@]1(CCN2CC1CC1)[C@H]3O5	1.3µM*	3.5µM*	?	25µM*	/
CN(C)c1ccc(/C=C/c2cc[n+](C)c3ccccc23)cc1	?	22µM*	45µM*	79µM*	56µM*
